Drawing on ChEMBL document CHEMBL1157539, “Thousands of chemical starting points for antimalarial lead identification” (Nature, 2010), this text covers Inhibition for 10 compounds.

What all share (format): functional
For assay [1], the system named is Plasmodium falciparum. The assay can be described thus: GSK_TCMDC: Inhibition of Plasmodium falciparum 3D7 in whole red blood cells, using parasite LDH activity as an index of growth. Test compounds present at 2uM.
For assay [2], the system named is Plasmodium falciparum. The assay can be described thus: GSK_TCMDC: Inhibition of Plasmodium falciparum Dd2 in whole red blood cells, using parasite LDH activity as an index of growth. Test compounds present at 2uM.
For assay [3], the system named is HepG2. As to the kind of experiment: GSK_TCMDC: Percent inhibition of human HepG2 cell line. Test compounds present at 10uM.

Molecules are shown by their SMILES.

On to `Cc1cc(CNCC(CCNc2cc(=O)c3ccccc3[nH]2)NCc2cc(Br)cc(Br)c2)oc1C` (stereo not given), for which the figures for the Inhibition in assay [1], in assay [2] and in assay [3] were 98%, 85% and 4%, respectively.

Regarding `CCc1cn(CC(=O)N(CCOc2ccc(-c3ccc(C(F)(F)F)cc3)cc2)CCN(CC)CC)c(SCc2ccc(F)cc2)nc1=O`, the Inhibition in assay [1] came out at 95%; in assay [2], 29%; in assay [3], 46%.

Take `Cc1cc(=NN=Cc2ccc(F)cc2)c2cccc(C)c2[nH]1`: the Inhibition in assay [1] was 100%; in assay [2], 99%; in assay [3], 7%.

`CC(=O)Nc1ncc(C(=O)Nc2cccc(-c3ccc(-c4nc5cc(F)ccc5[nH]4)cc3)c2)s1`: the Inhibition in assay [1] worked out at 94%; in assay [2], 78%; in assay [3] it was 18%.

Consider `COc1ccccc1Cc1nc2ccccc2nc1SCC(=O)Nc1cccc(C(F)(F)F)c1`, for which the Inhibition in assay [1] is listed as 97%; in assay [2] it was 91%; in assay [3] it was 8%.

In the case of `CC(C)=C(C(=O)OCc1ccccc1)N1C(=O)[C@@H](NC(c2ccccc2)(c2ccccc2)c2ccccc2)[C@H]1[S+]([O-])CC(=O)OC(C)(C)C` (stereo not given in full), the Inhibition in assay [1] stood at 92%; in assay [2], 78%; in assay [3], 0%.

As to `CC(C)CNCc1ccc(-c2ccccc2CN(C(=O)NCCc2ccccc2)C2CCN(Cc3ccccc3)CC2)cc1.O=C(O)C(F)(F)F`, the Inhibition stood at 98% in assay [1], 94% in assay [2] and 89% in assay [3].

Take `Cn1c(NC(=O)C2CCCN(C(=O)c3ccc(O)c(-c4ccc(Cl)c(Cl)c4)c3)C2)nc2ccccc21` (stereo not given): the Inhibition in assay [1] is given as 98%; in assay [2], 99%; in assay [3] it was 0%.

On to `COCC(C)n1c(SC(C)C(=O)Nc2cc([N+](=O)[O-])ccc2Cl)nc2ccccc2c1=O` (stereo not given), for which the results for the Inhibition in assay [1], in assay [2] and in assay [3] were 95%, 94% and 0%, respectively.

Turning to `Cc1cc(C)c2c(c1)C(=NO)CCN2`, the Inhibition amounted to 94% in assay [1], 2% in assay [2] and 2% in assay [3].

What is called Inhibition is the relative decrease from the control value, in per cent. Read a high Inhibition as strong suppression.
